# Screening data from PubChem BioAssay.
# Sampled rows, rich in hits. Any-hit rate of the full collection: about 2.9%.
# TRPM1 prom inh: inhibitors of MITF-dependent TRPM1 promoter reporter, primary screen, cell-based, SK-MEL-5, single point, luciferase. SK-MEL-5 TRPM1 promoter luciferase, 24 h. inhibition, % at 12.5 µM. 0.83% of 330,000 active;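 active = mean inhibition across replicates of 60% or more, whatever share of single replicates reaches that level; inconclusive = some that reach 60%, reason not given; inactive = mean inhibition across replicates below 60%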
# NSD2 inh: NSD2 histone methyltransferase inhibitors, primary screen, biochemical, AlphaScreen, single concentration, set 2. 0.54% of 310,000 active. inhibition, % at 12.5 µM. Histone-lysine N-methyltransferase NSD2 (Homo sapiens), O96028. NSD2 peptide methylation, 120 min; in the data active = inhibition above about 50%
# Target sequence (O96028 whole entry, looked up): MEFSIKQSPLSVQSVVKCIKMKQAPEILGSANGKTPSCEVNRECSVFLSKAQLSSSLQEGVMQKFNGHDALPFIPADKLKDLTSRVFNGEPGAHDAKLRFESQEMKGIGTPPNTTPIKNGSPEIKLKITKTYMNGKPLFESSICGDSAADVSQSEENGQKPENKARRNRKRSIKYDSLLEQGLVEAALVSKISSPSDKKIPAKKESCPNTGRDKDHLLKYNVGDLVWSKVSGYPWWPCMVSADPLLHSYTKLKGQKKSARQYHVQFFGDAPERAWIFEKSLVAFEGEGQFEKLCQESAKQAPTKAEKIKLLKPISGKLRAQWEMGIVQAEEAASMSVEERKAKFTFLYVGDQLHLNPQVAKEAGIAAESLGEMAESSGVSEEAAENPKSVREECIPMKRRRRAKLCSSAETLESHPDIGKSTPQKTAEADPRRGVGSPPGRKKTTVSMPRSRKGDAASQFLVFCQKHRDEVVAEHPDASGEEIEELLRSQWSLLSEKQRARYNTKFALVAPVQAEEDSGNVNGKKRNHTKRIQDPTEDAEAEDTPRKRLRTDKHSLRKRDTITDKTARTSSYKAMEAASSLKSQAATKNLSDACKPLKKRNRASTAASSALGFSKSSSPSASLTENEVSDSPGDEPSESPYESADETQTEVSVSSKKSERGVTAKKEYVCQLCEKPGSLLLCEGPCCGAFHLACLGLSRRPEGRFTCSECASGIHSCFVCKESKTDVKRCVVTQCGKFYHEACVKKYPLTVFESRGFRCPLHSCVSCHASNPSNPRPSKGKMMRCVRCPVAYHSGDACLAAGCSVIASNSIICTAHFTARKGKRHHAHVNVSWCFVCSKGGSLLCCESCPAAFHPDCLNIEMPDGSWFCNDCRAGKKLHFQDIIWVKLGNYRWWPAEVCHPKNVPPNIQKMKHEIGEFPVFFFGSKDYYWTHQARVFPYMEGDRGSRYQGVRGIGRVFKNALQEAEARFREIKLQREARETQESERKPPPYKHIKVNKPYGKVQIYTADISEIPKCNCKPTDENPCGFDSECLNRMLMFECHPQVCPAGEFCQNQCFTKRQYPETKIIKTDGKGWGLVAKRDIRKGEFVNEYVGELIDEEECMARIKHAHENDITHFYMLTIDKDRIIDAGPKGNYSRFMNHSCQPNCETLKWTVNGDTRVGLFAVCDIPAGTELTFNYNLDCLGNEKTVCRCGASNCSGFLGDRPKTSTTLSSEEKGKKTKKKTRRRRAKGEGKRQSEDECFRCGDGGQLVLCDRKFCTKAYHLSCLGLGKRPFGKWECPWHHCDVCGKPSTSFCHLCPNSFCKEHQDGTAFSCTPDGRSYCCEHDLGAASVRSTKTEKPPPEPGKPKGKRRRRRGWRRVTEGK
# PfHsp90 yeast 2: growth inhibition of PfHsp90-expressing yeast, primary screen, antimalarial PfHsp90 inhibitor project, S. cerevisiae, BacTiter-Glo luminescence, single point, set 2. BacTiter-Glo ATP, 48 h; yeast lacking PDR1 and PDR3 efflux regulators. AID 504621, 2011. 0.32% of 310,000 active. inhibition, % at 9.4 µM;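 active = every replicate shows inhibition above about 80%, whatever the replicate mean, limit read from the data; inconclusive = mean inhibition reaches the set limit but some replicate falls short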;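 note: 0% = DMSO neutral controls and 100% = 20 µM radicicol positive controls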
# Wnt act: Wnt/beta-catenin pathway activators, primary screen, cell-based, plate reader, single point; AID 743398, 2014; activation, % at 9.35 µM; 1.2% of 300,000 active; Wnt/beta-catenin reporter cell assay, activator; in the data active = activation above about 30%, passing the limit was not always enough; inconclusive = no clear call, values can overlap the other calls;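 note: 0% = neutral control wells and 100% = positive control wells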
# MITF act: activators of MITF-driven TRPM1 promoter reporter, primary screen, cell-based, SK-MEL-5, luciferase, single point; activation, % at 12.5 µM; SK-MEL-5 TRPM1-promoter luciferase, 24 h; % of positive control, neutral wells = 0; 0.75% of 300,000 active; AID 588334, 2011;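 active = mean activation of at least 80% with every replicate also reaching 80%; inconclusive = mean reaches 80% but some replicate falls short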;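 note: 0% = neutral control wells and 100% = parthenolide positive control wells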
# N-glyco inh: increase of ERlucT glycosylation luciferase signal, primary screen, N-linked glycosylation inhibitor project, D54 ERlucT cells, luminescence, set 2; 0.23% of 360,000 active; reporter increase, % at 12.5 µM; D54 ERlucT glycosylation luciferase reporter, 24 h; percent of 100 nM tunicamycin response;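 active = mean luciferase reporter signal, scaled so untreated is 0 and the glycosylation-blocking control 100, at or above a set limit in every replicate; inconclusive = mean reaches the limit but not every replicate does; inactive = mean below the limit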;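 note: luciferase carries N-glycosylation sites so blocking glycosylation raises the light; 0% = median of neutral control wells and 100% = median of 100 nM tunicamycin wells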
# An asterisk follows results filed as active; ? = inconclusive; . = no result given.
SMILES,TRPM1 prom inh,NSD2 inh,PfHsp90 yeast 2,Wnt act,MITF act,N-glyco inh
CC1CCN(c2nc3ccc(C(=O)O)cc3s2)CC1,90*,0,-17,.,-90,-13
COc1ccc(NC(=O)C#Cc2ccccc2)cc1OC,-2,1,4,1,.,-6
CSc1nnc2c(n1)OC=Nc1ccc(Br)cc1-2,13,4,0,3,-12,1
c1ccc2[nH]c(-c3ccnc4ccccc34)nc2c1,-17,-2,-6,38*,18,1
CN(Cc1cc(Cl)cc(Cl)c1)CC(C(=O)c1ccccc1)c1ccccc1 (stereo not given),84*,-1,-71,-11,-81,-12
CC(C)Oc1ccc2c(=O)c(-c3ccccc3)coc2c1,-77,.,7,56*,78,-10
Nc1ccc(-c2nc3ccc(C(=O)O)cc3s2)cc1,115*,1,8,-16,-113,-17
Clc1ccc(SCc2cn3ccsc3n2)cc1,-80,1,-5,52*,80,-3
Cc1ccc(NC(=O)c2cc(=O)[nH]c3ccccc23)cc1,9,1,4,-2,-8,0
COc1cc(C(=O)NCC2(c3ccccc3)CCCC2)cc(OC)c1OC,5,-2,-23,0,-3,1
CCOC(=O)c1c(C)[nH]c(C(=O)OCC(=O)Nc2cc(C)ccc2OC)c1C,17,1,0,.,-17,-1
Brc1ccc(C2=Nn3c(nnc3-c3n[nH]c4c3CCC4)SC2)cc1,16,.,.,.,-15,42*
COc1ccc(-c2csc3ncnc(NCCCO)c23)cc1,-3,-1,-16,-4,7,-13
CCOc1ccc(Nc2c3ccccc3nc3ccccc23)cc1,17,.,2,2,-14,64*
COc1ccc2nc(Nc3ccccc3)sc2c1,-92,.,5,14,95*,-6
CC(C)(N[C@@H](Cc1ccccc1)C(=O)NCCCc1ccccc1)C(=O)NCc1ccccc1,.,-3,.,.,.,.
C(/C=C\c1ccco1)=NN1CCN(Cc2cccc3ccccc23)CC1,.,1,.,.,.,.
COc1cc(/C=C(/C(=O)c2cccs2)c2nc3ccccc3[nH]2)ccc1O,46,4,16,.,-44,12
O=C(Nc1cccc(-c2ccc(N3CCCCC3)nn2)c1)C(F)(F)F,62*,-2,20,-6,-63,-24
COc1ccc(CN(C)C(C)C(=O)Nc2ccc(S(=O)(=O)N3CCCCC3)cc2)cc1F (stereo not given),4,0,.,34*,-3,-3
Cc1ccc(OCc2nc(-c3ccccn3)no2)c(Br)c1,-35,-6,3,-2,16,-17
COc1ccc2cc3cc(C(=O)N4CCCC(C)C4)oc3nc2c1 (stereo not given),-41,.,4,32*,48,-12
O=C(c1cc(F)cc(F)c1)N1CCCC(c2nc(-c3cccs3)no2)C1 (stereo not given),.,-2,.,.,.,.
C=CCC1(CC=C)CCCN1C(=O)C1CCC(=O)N(CCc2ccc(OC)cc2)C1 (stereo not given),-52,-4,-29,20,48,-3
O=C(/C=C/C=C/c1ccc2c(c1)OCO2)N1CCCCC1,-100,.,7,1,98*,-6
SMILES,TRPM1 prom inh,NSD2 inh,PfHsp90 yeast 2,Wnt act,MITF act,N-glyco inh
Cc1ccc2nc(Cl)c(/C=C/C(=O)c3ccco3)cc2c1,-53,-1,12,1,.,42*
CC1=C(C(=O)Nc2ccc(Br)cc2)C(c2ccco2)NC(=O)N1 (stereo not given),9,1,-14,-2,-9,0
Cc1nnsc1C(=O)Nc1cccc(Cl)c1,4,-1,10,-1,-4,3
O=C(Cc1ccccc1)Nc1ccc(N2CCCCC2)cc1,-64,-2,-6,59*,62,-9
Cc1cc2ncc(-c3ccc(Cl)cc3)cn2n1,-82,.,-2,17,91*,-5
CC1CCN(S(=O)(=O)c2ccc(NC(=O)Cn3nnc(-c4ccccc4)n3)cc2)CC1,8,.,-23,-15,-8,47*
Fc1ccc(NC(=S)Nc2cccc3cnccc23)cc1,31,30,26,10,-32,7
O=[N+]([O-])c1ccc2nc(-c3cccnc3)[nH]c2c1,-17,0,-8,3,23,2
Clc1ccc(CSc2nc3ccncc3[nH]2)cc1,-25,.,27,37*,17,-11
CCn1c(SCC#N)nc2ccccc2c1=O,6,1,-16,-1,-5,-2
O=C1/C(=C/c2ccncc2)CCC/C1=C\c1ccncc1,96*,.,102*,-25,-97,-19
Fc1cccc(-c2cc3nc4c(c(N5CCC6(CC5)OCCO6)n3n2)CCCC4)c1,-34,-3,-64,.,45,-7
Cc1ccc(N/N=C(\C#N)C(N)=S)c(C)c1,-7,9,101*,.,8,-1
O=C(Nc1c(Cl)ccc2nsnc12)c1ccc([N+](=O)[O-])o1,89*,11,-6,-1,-89,46*
Nc1ccc2nc3c(=O)n(CCc4ccccc4)c(=O)[nH]c3nc2c1,.,-1,.,8,.,12
CC(NC(=O)CN1CCOCC1)c1ccccc1 (stereo not given),-3,1,6,-1,.,3
CCc1[nH]nc(C(=O)N2CCCC(CCC(=O)N3CCN(c4ccccn4)CC3)C2)c1C (stereo not given),9,-1,1,-1,-8,-3
C=CCn1c(SCC(=O)c2ccc(O)c(O)c2)nnc1-c1cccc(C)c1,5,.,-35,-5,-1,-5
CCOC(=O)C1=C(N)N2C(=O)C(C)SC2=C(C(=O)OC)C1c1ccccc1OC (stereo not given),8,-1,133*,.,-6,0
COc1cc2c(cc1NC(=O)CSc1nnc(-c3cccnc3)n1-c1ccc(Br)cc1)oc1ccccc12,.,1,.,.,.,.
CCNC(=S)Nc1cccc(S(=O)(=O)Nc2ccccc2OC)c1,-6,2,-8,33*,7,1
Cc1ccc(C(=O)O/N=C(\N)Cc2cccs2)c(Cl)c1,-110,-5,5,.,117*,-7
CC1CCc2sc(C(=O)NCC3CCCO3)cc2C1 (stereo not given),-100,-2,.,40*,101*,-7
